Each structure is given as a SMILES string. Several values for one entry are separate records, joined by “and”; a condition that tells them apart may be missing. Equal values may be shown once. The panel holds about 83,000 compounds, 20% with a hit somewhere; the sample as a whole holds those more often.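 Negative percent growth values reflect cell death: -40 means 40% of the cells present at the start died, and -100 means all died.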 Activity calls are given as the source filed them. How the source made its calls: active means growth percent below 10; inactive means the rest.

In the assay the test system is MDA-MB-468 breast. Nature of the assay: NCI-60 one-dose screen, 48 h (100 = growth as untreated, 0 = no growth, -100 = all killed). To be noted: 10 µM unless noted.
`C=CCc1cc2c(cc1OCC)OCO2`: the growth is 101% (inactive).

With `CN(Cc1cccnc1)N=O`, the growth was 103% (inactive). The value for `CC(C)OC(=S)[S-].[Au+].c1ccc([PH+](c2ccccc2)c2ccccc2)cc1` was -32.3% (active); that for `CCCCCCCCCCCCCCCCCC1OCC(COC(=O)O[C@@H](C(=O)O[C@H]2C[C@@]3(O)[C@@H](OC(=O)c4ccccc4)[C@@H]4[C@]5(OC(C)=O)CO[C@@H]5C[C@H](O)[C@@]4(C)C(=O)[C@H](OC(C)=O)C(=C2C)C3(C)C)[C@@H](NC(=O)c2ccccc2)c2ccccc2)O1` (stereo partly drawn) was 3.29% (active); that for `COC(=O)[C@@]1(C)CC[C@]2(C)CC[C@]3(C)C4=CC(=O)c5c(cc(O)c(O)c5C)[C@]4(C)CC[C@@]3(C)[C@@H]2C1` was 30.1% (inactive). As for `COC(=O)C12C3C4C1C1C2C3C41NC(=O)c1csc([C@@H](C[C@H](C(C)C)N(C)C(=O)[C@@H](NC(=O)[C@H]2CCCCN2C)C2CC2)OC(C)=O)n1` (stereo partly drawn), the growth was 29.6% (inactive). As for `CCC[CH2][Sn]([CH2]CCC)([CH2]CCC)[O]C(=O)CC`, the figure is -88% (active); as for `C(=NC1CCCCC1)=NC1CCCCC1`, 103% (inactive) and -21.2% (active). As to `COc1cc2c(cc1OCc1ccccc1)C(CC(C)C)=[N+](C)CC2`, the growth was 2.12% (active). The value for `N#CC1=C(N)Oc2cc3c(cc2C1c1cccs1)OCO3` (stereo not drawn) was 6.33% (active); that for `COc1ccccc1/C=C(/C)[N+](=O)[O-]` was 14.4% (inactive) and 103% (inactive); that for `COc1ccc2c(c1)c(-c1nc(-c3c[nH]c4ncccc34)cs1)cn2CCN1CCOCC1` was 0.314% (active). The value for `O=[N+]([O-])c1cc([N+](=O)[O-])c(Cl)c(Cl)c1Cl` was -57.3% (active). The value for `CC1CCCC(C[N+](C)(C)C)C1=O` (stereo not drawn) was 97.3% (inactive); that for `COc1ccc2c(c1)c(-c1nc(-c3c[nH]c4ncccc34)cs1)cn2CCCCN1CCOCC1` was 39.3% (inactive); that for `CCCCN1CCCC[C@@H]1C(=O)N[C@H](C(=O)N(C)[C@H](C[C@@H](OC(C)=O)c1nc(C(=O)NC2CCC(C(=O)OC)CC2)cs1)C(C)C)C(C)C` (stereo partly drawn) was 17.4% (inactive).

As for `C[C@]12CCC(=O)C[C@@H]1CC[C@@H]1[C@@H]2CC[C@]2(C)[C@@H](OC(=O)N(CCCl)N=O)CC[C@@H]12`, the growth is -45.8% (active). The value for `Oc1ccccc1-c1ccccc1` was 105% (inactive) and 103% (inactive); that for `O=C(C(=O)N1CCCC1)c1cn(CCCCCn2cc(C(=O)C(=O)N3CCCC3)c3ccccc32)c2ccccc12` was 91% (inactive); that for `C[C@]12CC[C@H]3[C@@H](CC4SC(N)=NC45C/C(=N/NC(N)=O)CC[C@]35C)[C@@H]1CCC2=O` (stereo partly drawn) was -46.2% (active). As for `N#CCc1ccc(CC#N)cc1`, the figure is 100% (inactive).

`COc1cc([C@@H]2c3cc4c(cc3[C@H](OC(C)=O)[C@H]3COC(=O)[C@H]23)OCO4)cc(OC)c1OC`: the growth is 44.6% (inactive). For the molecule `Cc1cc[c-]cc1.Fc1c[c-]c(-c2ccccn2)c(F)c1.N#CCC[PH+](CCC#N)c1ccccc1.[Pt+2]`, the growth is 37% (inactive). The value for `O=C(O)c1ccc(=O)[nH]c1` was 95.8% (inactive) and 102% (inactive); that for `O=C1NC(=O)C(CN2C(=O)C3(c4ccccc42)[C@H](Cl)C(=O)N3c2ccccc2)C(=O)N1` (stereo partly drawn) was -23.1% (active). As for `CC12CC(=O)C3(SC#N)C(CCC4=CC(=O)CCC43C)C1CCC2=O` (stereo not drawn), the figure is 24.5% (inactive); as for `COc1cc(C=Nc2cc(Cl)cc(Cl)c2)ccc1N(CCCl)CCCl`, 36.3% (inactive); as for `CCOC(=O)c1cnc(SCc2ccc(Cl)c(Cl)c2)nc1N1CC1`, -3.19% (active).

The values are drawn from PubChem BioAssay (NCI).
